D1 agonist – Allosteric Agonists of the Human D1 Dopamine Receptor: qHTS; 360,000 compounds, 1% hits; activation, % at 2 µM; D(1A) dopamine receptor (Homo sapiens), P21728; HEK293 T-REx D1 cells, calcium flux, agonist mode; in the data active means activation above about 30%; further: 0% is about no effect
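Agonism was scored from calcium flux recorded over 180 s (1 read/s) after pintool compound addition, following a 10-cycle baseline. Cells were inducible force-coupled HEK293 TREx D1, plated overnight at 30 C and loaded with no-wash calcium dye.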
ERG-DNA inh – qHTS for Small Molecule Inhibitors of the ERG Ets/DNA interaction; AID 624246, 2012; 370,000 compounds, 0.028% hits; Potency, µM (doses to about 76.9 µM), without a hit: at the top dose FP activity, negative = inhibition, hits mostly inhibitors; fluorescence polarization, His-ERG Ets domain / labelled DNA; active means well fitted inhibition curve with a large enough effect in the polarisation, with a control signal flat; inconclusive means small, poorly fitted or top-dose-only effect, or effect the other way, or a change in a side signal; inactive means no such curve, though single readings can be large or run the other way; the % refers to the polarisation;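 further: polarization taken with two DNA probes labelled with fluorescein and Texas red; potency means the concentration at half of the fitted maximal effect; % of control where 0% means no effect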
Target sequence (P11308 whole entry, looked up, the tested form may be a part): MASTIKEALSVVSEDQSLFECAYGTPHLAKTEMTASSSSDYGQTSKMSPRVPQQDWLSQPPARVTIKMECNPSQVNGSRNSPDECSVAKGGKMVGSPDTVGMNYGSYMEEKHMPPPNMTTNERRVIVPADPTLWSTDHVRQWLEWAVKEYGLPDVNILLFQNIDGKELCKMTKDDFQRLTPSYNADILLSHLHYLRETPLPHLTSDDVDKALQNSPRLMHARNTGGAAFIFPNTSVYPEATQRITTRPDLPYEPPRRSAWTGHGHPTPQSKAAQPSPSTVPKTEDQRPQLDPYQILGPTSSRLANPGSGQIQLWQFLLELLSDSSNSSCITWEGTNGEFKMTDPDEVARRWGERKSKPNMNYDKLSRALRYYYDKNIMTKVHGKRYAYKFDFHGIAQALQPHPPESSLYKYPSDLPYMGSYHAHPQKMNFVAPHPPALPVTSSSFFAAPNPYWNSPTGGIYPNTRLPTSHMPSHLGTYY
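His-tagged ERG Ets domain (1 uM in the protein solution; 300mM KCl, 50mM Tris-HCl, 1mM EDTA, 1mM DTT, pH 7.5) received compound, then a probe mix of 5 nM fluorescein-DNA and 100nM Texas-615-DNA. Fluorescence polarization was read for both dyes.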
D1 PAM – Potentiators of Human D1 Dopamine Receptor: qHTS; 360,000 compounds, 0.036% hits; potentiation, % at 10 µM; HEK293 TREx D1 cells, calcium flux, dopamine EC20 potentiation; in the data active means potentiation above about 30%; further: 0% is about no effect
DRD3 agonist – qHTS of D3 Dopamine Receptor Agonist: qHTS | D(3) dopamine receptor (Homo sapiens), P35462 | D3R DiscoveRx beta-arrestin cells, luminescence, 90 min | max activation, % | 410,000 compounds, 0.58% hits | AID 652048, 2013; in the data active means max activation above about 30%; further: 0% is about no effect
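Agonist mode: compounds and dopamine controls were applied to plated cells for 90 min at 37 degrees C after an overnight attachment at 1500 cells/well. Luminescent read-out followed 30 - 60 minutes at room temperature with DiscoveRx detection reagent.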
D1 antag – Antagonist of Human D 1 Dopamine Receptor: qHTS | D(1A) dopamine receptor (Homo sapiens), P21728 | HEK293 TREx D1 cells, calcium flux, dopamine EC80; stronger effect = lower value | activity change, negative = inhibition, % at 10 µM | 360,000 compounds, 3.2% hits | AID 504652, 2011; in the data active means activity change below about -30%; further: on the % scale 0 is the no-effect control and ±100 the full control effect
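HEK293 T-REx cells expressing inducible, force-coupled D1 receptor; no-wash Ca dye, 30–90 min RT. Cmpd → 180 s read at 1 Hz → EC80 DA → 180 s read.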
DRD3 antagonist – qHTS of D3 Dopamine Receptor Antagonist: qHTS; D3R cells, DiscoveRx beta-arrestin luminescence, antagonist mode; stronger effect = lower value; D(3) dopamine receptor (Homo sapiens), P35462; AID 652054, 2013; 360,000 compounds, 2.5% hits; max response, negative = inhibition, %; in the data active means max response below about -50%; inconclusive means no clear call, values can overlap the other calls; further: on the % scale 0 is the no-effect control and ±100 the full control effect
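Cells plated overnight at 1500 cells/well, then exposed to library compounds with dopamine controls for 90 minutes at 37 degrees C. DiscoveRx reagent added for 30–60 minutes at room temperature; luminescence read, quantitative HTS format.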
Starred values were filed as active, the others as inactive; ? = inconclusive; / = no result shown; ! = a repeat was not active; [ ] = remark or other dose. An excerpt weighted towards active compounds, which were near 6.1% of everything screened.

SMILES | D1 agonist | ERG-DNA inh | D1 PAM | DRD3 agonist | D1 antag | DRD3 antagonist
COc1ccccc1Cn1c(/C=C/c2ccccc2)nc2ccccc21 | 10 | 7% | -5 | -5 | -31* | -4
O=C(OCc1ccc([N+](=O)[O-])cc1)c1cc(S(=O)(=O)N2CCCCC2)ccc1N1CCOCC1 | 1 | -4% | 3 | 0 | -7 | 10
Cc1cc(C)cc(NS(=O)(=O)c2coc(C(N)=O)c2)c1 | 4 | 13% | -6 | 4 | -7 | 16
N#Cc1ccc(OCC(=O)OCC(=O)NCCC2=CCCCC2)cc1 | -1 | / | -11 | 5 | -12 | 5
Cc1ccc(CNC(=O)c2cnc(N3CCCC3)nc2C)cc1 | 3 | -2% | 0 | 5 | 8 | /
O=[N+]([O-])c1ccc(OCCOc2ccccc2/C=N/n2cnnc2)cc1 | 6 | -3% | -3 | -1 | 0 | 7
COc1ccc(NC2=C(Cl)C(=O)N(CCc3ccccc3)C2=O)cc1 | 1 | 3% | -3 | -2 | -14 | -23
Cc1cc(C)nc(N/N=C/c2ccccc2)n1 | -1 | 5% | -1 | -33 | 12 | -29
CC(OC(=O)C1CCCC1)C(=O)Nc1ccc(S(N)(=O)=O)cc1 (stereo not given) | 3 | / | -3 | -3 | 10 | 40
CCC[C@@H](CN1CCC[C@H]1CN1C(N)=NC[C@H]1CC(C)C)N1C[C@@H](Cc2ccccc2)N(CCc2ccc(Cl)c(Cl)c2)C1=N | / | 1% | / | -23 | / | -29
O=C(COc1ccc2ccccc2c1CN1CCOCC1)N1CCc2ccccc21 | 0 | 7% | -8 | -9 | 2 | -69*
CCOC(=O)c1c(C)[nH]c(C)c1C(=O)COC(=O)c1cccnc1SC | 2 | -5% | -3 | 0 | 0 | ?
O=C(COC(=O)c1cccc(S(=O)(=O)N2CCCC2)c1)Nc1ccccc1C(F)(F)F | 8 | -8% | -3 | 1 | -33* | 6
COc1ccc(NC(=O)C2CCC(CNc3c(N4CCC(C)CC4)c(=O)c3=O)CC2)cc1OC (stereo not given) | 1 | 12% | / | 2 | 20 | -105*!
CCOC(=O)N1CC=C2C(C#N)=C(N)C(C#N)(C#N)[C@H](c3ccc(OCC)c(OCC)c3)[C@H]2C1 | 0 | -7% | -6 | 1 | 9 | 8
CCn1c(CNc2ccc(OC)cc2)nnc1SCC(=O)N1CCCc2ccccc21 | 0 | 3% | -4 | 1 | -23 | 0
CC(=O)Nc1ccc(S(=O)(=O)N2CCC(=O)Nc3ccccc32)cc1 | 0 | 12% | -1 | 8 | -8 | 11
CCN(CC)C(=O)c1cccc(-c2csc(C(O)c3ccc(F)cc3)n2)c1 (stereo not given) | / | / | / | 11 | / | 3
Cc1scc(C(=O)Nn2cnnc2)c1-c1ccccc1 | 2 | 12% | 2 | -13 | -4 | -55*
COCc1ccc(C(=O)N2CCCC(C(=O)c3ccc(SC)cc3)C2)o1 (stereo not given) | 7 | 9% | -2 | 2 | 1 | 7
CCc1ccc(S(=O)(=O)/N=C2/C=C(Sc3ncn[nH]3)C(=O)c3ccccc32)cc1 | 0 | -6% | 2 | -7 | 14 | -80*
Cc1nc(NC(=O)c2ccc(Br)s2)sc1C(=O)N(C)C | 0 | 1% | -2 | 3 | 5 | -69*
COc1ccc(C(c2nnnn2CCc2ccccc2)N2CCN(C3CCCC3)CC2)cc1 (stereo not given) | 1 | 5% | 0 | 0 | 14 | -85*
O=S(=O)(Nc1cccc(S(=O)(=O)N2CCOCC2)c1)c1ccc2c(c1)OCCO2 | 2 | 6% | 1 | 0 | 1 | -10
CCc1cccc(NC(=O)c2c(N3CCCC3=O)c3cc(C)ccc3n2C)c1 | 3 | -2% | 2 | 6 | 2 | /
SMILES | D1 agonist | ERG-DNA inh | D1 PAM | DRD3 agonist | D1 antag | DRD3 antagonist
O=C(NC1CC2CCC(C1)N2Cc1ccccc1)c1ccccc1Br (stereo not given) | 2 | 7% | -10 | -19 | 25 | -79*
CC(C)CNS(=O)(=O)c1ccc(CCC(=O)NCc2cccnc2)cc1 | 0 | 8% | -3 | 0 | 0 | -15
Fc1ccc(CN2CCSCC2)cc1Br | 1 | 2% | 2 | -35 | 17 | -61*
Cc1cc2c(n1-c1ccc(C(=O)NCc3cccc(Br)c3)cc1)CCC(C)C2 (stereo not given) | 2 | 2% | -4 | -14 | -60* | /
Cc1ccc(C(=O)C2CCNCC2)cc1 | -1 | -9% | 2 | -6 | 6 | -65*
COc1ccc(N(CC(=O)NCCSc2ccc(C)cc2)S(=O)(=O)c2ccccc2)c(OC)c1 | 6 | 10% | 0 | 7 | 3 | 40
Cn1c(=O)n(C)c2cc([N+](=O)[O-])c(N3CCN(C(=O)c4ccc(Cl)cc4)CC3)cc21 | 2 | / | -1 | -20 | -57* | -17
S=C(NCCCN1CCOCC1)N1CCN(c2nc(-c3ccc(Cl)cc3)cs2)CC1 | 1 | 10% | -2 | -6 | -55* | -9
CCn1cc(CN2CCc3c([nH]c4ccccc34)C2c2cccc(OC)c2)c(C)n1 (stereo not given) | 24 | -1% | -3 | -5 | -35* | -6
O=C1NC(=Nc2ccc(O)cc2)S/C1=C/c1ccco1 | 0 | 1% | -9 | 7 | -37* | 0
Oc1sc(C=Nc2ccc(F)cc2)c2ccccc12 | 132* | -7% | -7 | 0 | -25 | -16
C=CCNC(=O)CCC(=O)NNc1nc2ccccc2c2nc(-c3ccccc3)nn12 | 3 | 4% | -2 | -1 | -1 | -10
OCC1(Cc2ccccc2)CCCN(Cc2ccc(-c3ccco3)cc2)C1 (stereo not given) | 1 | 10% | -6 | -20 | 2 | -90*
O=C(Nc1cccc(O)c1)c1cc(-c2ccccc2Cl)on1 | 8 | 2% | 4 | -5 | -36* | -20
CCOc1cccc(N2C(=O)CC(N3CCC(C(N)=O)(N4CCCCC4)CC3)C2=O)c1 (stereo not given) | 2 | -2% | -3 | 1 | -7 | 0
CN(CC(=O)Nc1ccc(C#N)cc1)Cc1ccc(Cl)c(Cl)c1 | 4 | -5% | -10 | 3 | -4 | 79
CCCC1=NN(C(=O)Cc2ccc([N+](=O)[O-])cc2)C(O)(C(F)(F)F)C1 (stereo not given) | 4 | -1% | -4 | 7 | -10 | 5
O=[N+]([O-])c1ccc(O)c(/C=N/n2c(CO)nc3ccccc32)c1 | 2 | -18% | 0 | -17 | 10 | -54*
CN(Cc1ccccc1)S(=O)(=O)c1ccc(NS(=O)(=O)Cc2ccccc2)cc1 | 4 | -3% | 0 | -33 | -34* | 44
Cc1ccc(NC(=O)Cc2n[nH]c(=O)c3ccccc23)cc1S(=O)(=O)N1CCCCCC1 | 1 | 9% | 2 | -4 | -14 | -10
Cc1cc(C)n(/N=C/c2cc(Cl)cc(Cl)c2O)c(=O)c1 | 3 | 2% | -1 | -28 | 1 | -77*

Screens as filed in PubChem.
